High-throughput results (PubChem BioAssay)
The list is not random: actives were taken first. Their share in the collection is about 2.9%.
HIF-2a inh – blocks HIF-2a reporter activity. 786-0 RCC cells HIF-2a reporter, luciferase luminescence, overnight. inhibition, % at 18.8 µM. 0.72% of 360,000 active. AID 624352;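 active means inhibition of the luminescence signal of 40% or more relative to plate controls, in a single-dose primary screen at 18.75 µM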
KKLEB tox – CF airway cell cytotoxicity counter-screen; 0.36% of 360,000 active; KKLEB CF airway cells viability, ATPlite luminescence, overnight; stronger effect = lower value; cells stimulated with P. aeruginosa culture filtrate; AID 602141; activity change (cytotoxicity), % at 5 µM;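 active means corrected activity change at or below -50% at 5 µM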
Peg3 prom inh – inhibitors of Peg3 promoter; inhibition, % at 20 µM; 1.7% of 360,000 active; HeLa PEG-Prom luciferase reporter, luminescence, overnight;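 active means inhibition of at least 50% at 20 µM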
LMP1 NFkB inh – Epstein-Barr LMP1 NF-kappaB reporter inhibition; 0.69% of 350,000 active; inhibition, % at 12.5 µM; LMP1-induced NF-kappaB luciferase reporter cells, luminescence; in the data active means inhibition above about 41%
CF NFkB block – blocks PAF-induced NF-kB reporter in cystic fibrosis cells | 0.86% of 360,000 active | inhibition, % at 5 µM | AID 588850 | KKLEB NF-kB-GFP reporter, GFP fluorescence overnight;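 active means at least 50% inhibition at 5 µM, scaled per plate between neutral and stimulator controls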;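 further: PAF is a Pseudomonas aeruginosa culture filtrate used as stimulus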
Shn3 inh set2 – reduces Shn3 3'UTR luciferase signal in osteoblasts | AID 588674 | inhibition, % at 12.5 µM | 0.52% of 360,000 active | Clone20 osteoblast Shn3 3'UTR firefly luciferase, 24 h;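 active means mean inhibition of at least 75% with every replicate also reaching 75%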
Large screens that a line does not name were inactive; ! = not confirmed by another sample.

Cc1ccc(O)c(Nc2c3ccccc3nc3ccccc23)c1	Peg3 prom inh 61
O=C(c1ccccc1)c1ccccc1N1C(=O)C=CC1=O	Peg3 prom inh 104, CF NFkB block 78, Shn3 inh set2 93
CCCCCCc1cc2cc(C(=O)Nc3ccc(OC)cc3)c(=O)oc2cc1O	KKLEB tox -57, CF NFkB block 52
O=C1OCC(c2ccc(Cl)s2)=C1c1ccccc1[N+](=O)[O-]	none
O=C(NCc1ccccc1)C1=C[C@H](C2CCCCC2)C[C@H](OCc2ccc(CO)cc2)O1	KKLEB tox -53, CF NFkB block 56
O=C1/C(=N\S(=O)(=O)c2cccs2)C([n+]2ccccc2)=C([O-])c2ccccc21	HIF-2a inh 44, CF NFkB block 68
O=C(Nc1cccc(O)c1)c1cc(-c2ccc3c(c2)OCO3)on1	KKLEB tox -70
Nc1ccc2c(c1)C(=O)C(=O)c1ccccc1-2	HIF-2a inh 93, KKLEB tox -96, Peg3 prom inh 100, LMP1 NFkB inh 86, CF NFkB block 80, Shn3 inh set2 97
COc1cc(CNC(=O)Nc2nc(C(N)Cc3ccc(Cl)cc3)cs2)cc(OC)c1OC (centres undefined)	Peg3 prom inh 86 (no result: LMP1 NFkB inh)
COc1ccc(CCC(C)Nc2cccc(F)c2)cc1 (centres undefined)	none
O=C(O)c1cccc(-c2noc(-c3cccc(Cl)c3)n2)c1	HIF-2a inh 79, Peg3 prom inh 54, LMP1 NFkB inh 80
C=CC(=O)Nc1ccc(CN2C(=O)N(c3c(Cl)c(OC)cc(OC)c3Cl)Cc3cnc(NCCCCN(CC)CC)nc32)cc1	Peg3 prom inh 52
CC(C)CNC(=S)N1CCC(NC(=O)c2ccco2)CC1	none
Cn1c(CNc2cccc(Cl)c2)nnc1SCC(=O)OC1CCCCC1	none
Cc1nc(C)n(C(C)CNC(=O)c2ccco2)n1 (centres undefined)	LMP1 NFkB inh 44.6
Cc1ncc([N+](=O)[O-])n1CC(=O)Nc1cc(Cl)ccc1Cl	none
C#CCN(C(=O)Nc1ccccc1)c1ccccc1	none
COc1ccc(C)cc1S(=O)(=O)N(CC(=O)Nc1cccc([N+](=O)[O-])c1)c1cc(C)cc(C)c1	none
O=C(CN1CCN(C/C=C/c2ccccc2)CC1)NC(=O)NC1CCCCC1	none
C[C@@H]1CN([C@@H](C)CO)C(=O)c2c(c3ccccc3n2C)-c2ccccc2CO[C@H]1CN(C)S(=O)(=O)c1ccc(C(F)(F)F)cc1	none
CC1CCC(C(C)C)C(OC(=O)CSc2nccc(=O)[nH]2)C1 (centres undefined)	none
CC(=O)c1ccc(NC(=O)Nc2ccc(S(=O)(=O)N3CCCC3)cc2)cc1	none
COc1cc(C2NC(=O)NC(C)=C2C(=O)OCC2CCCO2)cc(OC)c1OC (centres undefined)	none
CN1c2ccccc2C(C)(C)[C@]12C=Cc1cc(O)ccc1O2	Shn3 inh set2 87
Cc1[nH]c(=S)sc1Cc1ccc(F)cc1	none
Cc1ccc(NC(=O)c2ncn(CCCN[C@H](C)c3cccc4ccccc34)n2)cc1C	Peg3 prom inh 85
COc1ccc(CN2CCN(Cc3c[nH]c4ccccc34)CC2CCO)cc1C (centres undefined)	none
O=[N+]([O-])c1cc(-c2nc(-c3ccncc3)no2)cc([N+](=O)[O-])c1	none
COc1cc(N=c2ssnc2Cl)c(OC)cc1Cl	Shn3 inh set2 95!
Cc1c(CCC(=O)NCCCCCC(=O)O)c(=O)oc2c(C)c3oc4c(c3cc12)CCCC4	none
O=C(CNC(=O)c1cccc(F)c1)N/N=C/c1cccs1	none
Cc1c(Cl)cccc1N/C(SCC(=O)N1CCCCCC1)=C(/C#N)c1nc2ccccc2s1	KKLEB tox -64.7, CF NFkB block 53.6
CC(=O)Oc1ccc(C(=O)Nc2cccnc2)cc1	LMP1 NFkB inh 85
